Source: PubChem BioAssay (NCI)
Compounds without any hit were thinned out: in the full panel of roughly 83,000, 20% have a hit.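 Single-dose data. Exposure time 48 hours. Values below 10 considered active.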 A number with no mark means an inactive call. The source made the active and inactive calls.

Columns and labels:
Assay in all cases: NCI-60 one-dose screen, 48 h (100 = growth as untreated, 0 = no growth, -100 = all killed)
Conditions in all cases: 10 µM unless noted
[1] = system: HCT-15 colon
[2] = system: HT29 colon
[3] = system: SNB-75 CNS
[4] = system: SNB-19 CNS
[5] = system: U251 CNS
[6] = system: PC-3 prostate
[7] = system: SK-MEL-5 melanoma
[8] = system: UACC-62 melanoma
[9] = system: SK-MEL-28 melanoma
[10] = system: SK-MEL-2 melanoma
[11] = system: EKVX NSCLC
[12] = system: SN12C renal
[13] = system: TK-10 renal
[14] = system: CAKI-1 renal
[15] = system: A498 renal
[16] = system: CCRF-CEM leukemia
[17] = system: MOLT-4 leukemia
[18] = system: ACHN renal
[19] = system: UO-31 renal

## O=C(/C=C/c1cccc2ccccc12)Nc1ncc(Cc2ccccc2)s1
[1]
  growth: 12.2%
[2]
  growth: 14.1%
[3]
  growth: -17.2% (active)
[4]
  growth: 9.85% (active)
[5]
  growth: 1.44% (active)
[6]
  growth: 30.3%
[7]
  growth: 10.6%
[8]
  growth: 15.9%
[9]
  growth: 44.1%
[10]
  growth: 43.4%
[11]
  growth: 20.3%
[12]
  growth: 32.1%
[13]
  growth: 31.7%
[14]
  growth: 22.5%
[15]
  growth: -10.8% (active)
[16]
  growth: 10.4%
[17]
  growth: 18%

## O=C(/C=C/c1ccc2ccccc2c1)Nc1ncc(Cc2ccccc2)s1
[1]
  growth: 55.7%
[2]
  growth: 69.5%
[3]
  growth: 34.4%
[4]
  growth: 69.5%
[5]
  growth: 25.8%
[6]
  growth: 71.2%
[7]
  growth: 92.8%
[8]
  growth: 59.8%
[9]
  growth: 85%
[10]
  growth: 98.1%
[11]
  growth: 71.4%
[12]
  growth: 43.9%
[18]
  growth: 6.83% (active)
[14]
  growth: 45.1%
[15]
  growth: 86.2%
[16]
  growth: 49.2%
[17]
  growth: 65.8%

## COc1ccc(/C=C(\C#N)c2cc3ccccc3n2S(C)(=O)=O)cc1
[1]
  growth: 46.4%
[2]
  growth: 102%
[3]
  growth: 73.1%
[4]
  growth: 82.3%
[5]
  growth: 96.8%
[6]
  growth: 80.2%
[7]
  growth: 87.8%
[8]
  growth: 58.1%
[9]
  growth: 82.5%
[10]
  growth: 101%
[11]
  growth: 85.9%
[12]
  growth: 90.8%
[13]
  growth: 125%
[18]
  growth: 91.2%
[14]
  growth: 53.2%
[15]
  growth: 99.2%
[16]
  growth: 86%
[17]
  growth: 89.8%

## C=C(C)[C@@H]1CC[C@]2(c3nnc(-c4ccncc4)o3)CC[C@]3(C)[C@H](CC[C@@H]4[C@@]5(C)CCC(=O)NC(C)(C)[C@@H]5CC[C@]43C)[C@@H]12
[1]
  growth: 100%
[2]
  growth: 99.6%
[3]
  growth: 93.7%
[4]
  growth: 92.5%
[5]
  growth: 96%
[6]
  growth: 69.5%
[7]
  growth: 90.1%
[8]
  growth: 79.7%
[9]
  growth: 109%
[10]
  growth: 111%
[11]
  growth: 95.1%
[12]
  growth: 91.8%
[19]
  growth: 76.6%
[18]
  growth: 98.7%
[14]
  growth: 51.1%
[15]
  growth: 99.3%
[16]
  growth: 95%
[17]
  growth: 85.6%

## Brc1cnc2[nH]cc(-c3nnc(-c4ccccc4)o3)c2c1
[1]
  growth: 55%
[2]
  growth: 74.8%
[3]
  growth: 66.3%
[4]
  growth: 79.5%
[5]
  growth: 74.6%
[6]
  growth: 77.9%
[7]
  growth: 80.4%
[8]
  growth: 66.9%
[9]
  growth: 90.9%
[10]
  growth: 73.3%
[11]
  growth: 31.4%
[12]
  growth: 79.9%
[13]
  growth: 58.9%
[18]
  growth: 28.9%
[14]
  growth: 34.2%
[15]
  growth: 47%
[16]
  growth: 102%
[17]
  growth: 74.3%

## CC(C)/C=C/CC[C@](C)(O)[C@H]1CC[C@]2(C)[C@@H]1CC[C@@H]1[C@@]3(C)C/C(=C/c4cccc(C(F)(F)F)c4)C(=O)C(C)(C)[C@@H]3CC[C@]12C
[1]
  growth: 90.6%
[2]
  growth: 97.3%
[3]
  growth: 62.8%
[4]
  growth: 92.2%
[5]
  growth: 92.6%
[6]
  growth: 79.5%
[7]
  growth: 97.6%
[8]
  growth: 81.8%
[9]
  growth: 105%
[10]
  growth: 126%
[11]
  growth: 103%
[19]
  growth: 79.6%
[13]
  growth: 157%
[18]
  growth: 97%
[14]
  growth: 64.3%
[15]
  growth: 99%
[16]
  growth: 86.9%
[17]
  growth: 88.3%

## c1cc(N2CCCC2)c2nc(-c3[nH]ncc3Nc3ncnc4[nH]ccc34)[nH]c2c1
[1]
  growth: -26.4% (active)
[2]
  growth: 1.13% (active)
[3]
  growth: -59.6% (active)
[4]
  growth: -13.1% (active)
[5]
  growth: 3% (active)
[6]
  growth: 3.86% (active)
[7]
  growth: -89.3% (active)
[8]
  growth: -78.5% (active)
[9]
  growth: -53.3% (active)
[10]
  growth: -42.1% (active)
[11]
  growth: -31% (active)
[12]
  growth: -13.7% (active)
[19]
  growth: -20.3% (active)
[18]
  growth: -14.6% (active)
[14]
  growth: -33.2% (active)
[15]
  growth: -79.5% (active)
[16]
  growth: 1.97% (active)
[17]
  growth: 1.93% (active)

## CCCC1CCCCN1C(=O)OCC(C)C (stereo not drawn)
[1]
  growth: 108%
[2]
  growth: 102%
[3]
  growth: 99.5%
[4]
  growth: 102%
[5]
  growth: 103%
[6]
  growth: 96.5%
[7]
  growth: 109%
[8]
  growth: 103%
[9]
  growth: 113%
[10]
  growth: 108%
[11]
  growth: 104%
[12]
  growth: 102%
[18]
  growth: 100%
[14]
  growth: 90.2%
[15]
  growth: 108%
[16]
  growth: 96.3%
[17]
  growth: 95.3%

## C=C(C)[C@@H]1CC[C@]2(C)[C@H](CC=C3[C@@H]4CC(C)(C)CC[C@]4(C(=O)OC)CC[C@]32C)[C@@]1(C)CC/C(N)=N/O
[1]
  growth: 18.5%
[2]
  growth: 24.3%
[3]
  growth: 101%
[4]
  growth: 67.9%
[5]
  growth: -81.8% (active)
[6]
  growth: 26.6%
[7]
  growth: -19.9% (active)
[8]
  growth: 58.6%
[9]
  growth: 60.9%
[10]
  growth: 46.6%
[11]
  growth: 25.2%
[12]
  growth: 36.4%
[18]
  growth: 43.8%
[14]
  growth: 37%
[15]
  growth: 77.7%
[16]
  growth: 37.3%
[17]
  growth: 6.47% (active)
